The values that follow come from PubChem BioAssay.

Assay [1] in a line: antimalarial activity against Dd2 strain (AID 2302;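 active = growth inhibition above 50% at the single 2 µM test dose, taken to imply half-maximal potency below 2 µM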;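 also: 0% = DMSO untreated growth and 100% = chloroquine plus artemisinin killed control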). Particulars: P. falciparum Dd2 in RBCs, LDH growth readout, 72 h; at 2 µM; active compounds read high.
A short description of assay [2]: human hepatoma cell viability loss – ATP luminescence, cytotoxicity control for P. falciparum antimalarial project, primary screen (AID 2303;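 active = inhibition above 50%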;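 also: 0% = DMSO wells and 100% = digitonin-killed cells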). The following applies: HepG2 viability, 24-48 h, at 10 µM, active compounds read high.
Assay [3] concerns the target L-lactate dehydrogenase (Plasmodium falciparum (isolate CDC / Honduras)) (UniProt Q27743). The experiment in a line: PfLDH activity inhibition – cell lysate, 3D7 strain, counter-screen for P. falciparum growth inhibition project (AID 2304).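 Also: 0% = vehicle and 100% = reference inhibitor.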 The following applies: P. falciparum 3D7 crude extract, LDH APAD/NBT absorbance; at 2 µM; active compounds read high. In general terms: A counterscreen serves to expose hits that act by an unwanted route or on another target.

Assay [4] in a line: inhibition of 3D7 malaria parasite growth – strain 3D7 (AID 2306).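 Also: 0% = DMSO wells and 100% = chloroquine plus artemisinin control wells.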 The following applies: P. falciparum 3D7 erythrocytic growth, LDH absorbance, 72 h; at 2 µM; active compounds read high.
The target in assay [5] is Calcium-dependent protein kinase 1 (Plasmodium falciparum (isolate 3D7)) (UniProt P62344). The experiment in a line: PfCDPK1 kinase inhibitors, biochemical, TCAMS library (AID 1159585; cut-off not given, nearly all actives have IC50 up to about 0.98 µM;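 also: inhibitors leave more ATP so luminescence rises with inhibition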). The following applies: recombinant PfCDPK1, Kinase-Glo ATP depletion luminescence. A general note: Kinase-Glo reads ATP consumption through a luciferase reaction.
Chain of Calcium-dependent protein kinase 1 (Plasmodium falciparum (isolate 3D7)) (P62344 whole entry, looked up): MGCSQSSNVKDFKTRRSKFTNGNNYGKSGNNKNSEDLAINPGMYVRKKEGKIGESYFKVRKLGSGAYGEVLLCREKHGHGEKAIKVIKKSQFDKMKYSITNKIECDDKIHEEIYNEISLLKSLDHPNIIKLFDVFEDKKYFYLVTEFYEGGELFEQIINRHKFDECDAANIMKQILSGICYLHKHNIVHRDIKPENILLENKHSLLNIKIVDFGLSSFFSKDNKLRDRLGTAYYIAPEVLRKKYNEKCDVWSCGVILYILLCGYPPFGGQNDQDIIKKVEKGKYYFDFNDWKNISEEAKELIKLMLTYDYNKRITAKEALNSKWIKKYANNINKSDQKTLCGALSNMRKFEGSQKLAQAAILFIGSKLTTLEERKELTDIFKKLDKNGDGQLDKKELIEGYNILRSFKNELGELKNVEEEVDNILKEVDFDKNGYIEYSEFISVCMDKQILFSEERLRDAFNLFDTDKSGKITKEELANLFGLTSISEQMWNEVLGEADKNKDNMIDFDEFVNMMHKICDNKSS
In assay [6] the target is Plasmodium falciparum protein kinase 6 (PK6, PF3D7_1337100) (UniProt Q8IDW1). As to the kind of experiment: PfPK6 kinase inhibitors, biochemical, TCAMS library (AID 1159586). Particulars: recombinant PfPK6, Kinase-Glo ATP depletion luminescence.
Chain of Plasmodium falciparum protein kinase 6 (PK6, PF3D7_1337100) (Q8IDW1 1-305): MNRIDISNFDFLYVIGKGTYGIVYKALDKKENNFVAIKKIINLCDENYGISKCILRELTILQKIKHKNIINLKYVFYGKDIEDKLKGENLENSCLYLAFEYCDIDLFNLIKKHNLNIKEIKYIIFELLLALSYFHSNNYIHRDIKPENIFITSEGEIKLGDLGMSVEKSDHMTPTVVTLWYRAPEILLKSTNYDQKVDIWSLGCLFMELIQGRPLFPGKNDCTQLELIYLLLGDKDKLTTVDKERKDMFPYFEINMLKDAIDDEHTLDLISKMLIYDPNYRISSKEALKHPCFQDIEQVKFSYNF
For assay [7], the target named is Protein kinase 7 (PK7), Plasmodium falciparum 3D7 (PF3D7_0213400) (UniProt Q7YTF7). The experiment in a line: inhibition of Plasmodium PK7 catalytic activity – biochemical, TCAMS antimalarial set, Kinase-Glo luminescence (AID 1159587). The following applies: recombinant PfPK7, Kinase-Glo ATP depletion luminescence.
Chain of Protein kinase 7 (PK7), Plasmodium falciparum 3D7 (PF3D7_0213400) (Q7YTF7 1-343): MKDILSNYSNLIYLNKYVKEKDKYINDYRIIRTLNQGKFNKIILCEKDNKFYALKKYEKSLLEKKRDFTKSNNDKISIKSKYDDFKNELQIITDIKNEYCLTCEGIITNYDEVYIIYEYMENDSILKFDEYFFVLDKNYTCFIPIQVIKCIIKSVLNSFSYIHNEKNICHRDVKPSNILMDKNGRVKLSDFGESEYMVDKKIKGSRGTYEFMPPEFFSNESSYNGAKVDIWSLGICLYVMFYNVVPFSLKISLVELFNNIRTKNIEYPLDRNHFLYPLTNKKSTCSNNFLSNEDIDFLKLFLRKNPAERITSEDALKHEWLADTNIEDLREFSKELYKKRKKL
In assay [8] the target is Calcium-dependent protein kinase 4 (Plasmodium falciparum (isolate 3D7)) (UniProt Q8IBS5). The experiment in a line: PfCDPK4 kinase inhibitors, biochemical, TCAMS library (AID 1159588; cut-off not given, nearly all actives have IC50 up to about 0.91 µM). The following applies: recombinant PfCDPK4, Kinase-Glo ATP depletion luminescence.
Chain of Calcium-dependent protein kinase 4 (Plasmodium falciparum (isolate 3D7)) (Q8IBS5 whole entry, looked up): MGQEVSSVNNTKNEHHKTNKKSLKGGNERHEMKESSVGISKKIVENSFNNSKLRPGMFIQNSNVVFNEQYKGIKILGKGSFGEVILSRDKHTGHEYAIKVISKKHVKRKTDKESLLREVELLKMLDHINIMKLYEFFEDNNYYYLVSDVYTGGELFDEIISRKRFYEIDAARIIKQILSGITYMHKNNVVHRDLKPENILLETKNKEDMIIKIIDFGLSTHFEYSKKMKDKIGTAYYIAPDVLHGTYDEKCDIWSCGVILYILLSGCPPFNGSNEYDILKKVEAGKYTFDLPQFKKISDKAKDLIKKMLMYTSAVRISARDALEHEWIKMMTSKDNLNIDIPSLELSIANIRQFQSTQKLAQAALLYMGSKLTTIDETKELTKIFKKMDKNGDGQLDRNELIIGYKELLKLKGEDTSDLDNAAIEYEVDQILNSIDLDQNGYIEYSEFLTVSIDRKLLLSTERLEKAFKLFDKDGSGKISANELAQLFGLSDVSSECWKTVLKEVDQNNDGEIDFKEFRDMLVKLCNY

Unmarked numbers belong to inactive results. For part of these data: Results with a measured potency or affinity are listed apart. Active and inactive are the calls of the source. Unless noted, no rule for the calls is given here.

Chain of L-lactate dehydrogenase (Plasmodium falciparum (isolate CDC / Honduras)) (Q27743 whole entry, looked up): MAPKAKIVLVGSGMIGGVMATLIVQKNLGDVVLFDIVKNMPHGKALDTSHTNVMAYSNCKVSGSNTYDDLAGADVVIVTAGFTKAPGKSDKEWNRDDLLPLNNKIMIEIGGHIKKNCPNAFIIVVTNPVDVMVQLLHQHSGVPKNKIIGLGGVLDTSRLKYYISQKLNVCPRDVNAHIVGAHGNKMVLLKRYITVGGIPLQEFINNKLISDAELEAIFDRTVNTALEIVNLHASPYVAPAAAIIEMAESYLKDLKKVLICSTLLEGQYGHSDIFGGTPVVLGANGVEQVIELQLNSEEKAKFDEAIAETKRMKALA

As usually defined, the inhibition is the relative decrease from the control value, in per cent. In the case of `CCCc1ccccc1Nc1nc(C)cc(N(CC)CCCN2CCCCC2)n1`, the growth inhibition in assay [1] is 49%; in assay [4], 98% (active). Besides, the inhibition in assay [2] was 27%; in assay [3], -3%. For the same compound, the outcome in assay [5], in assay [6], in assay [7] and in assay [8] was inactive.

On to `COc1ccc(NC(=O)CCNc2cc(C)nc(NCCc3ccccc3)n2)cc1`, for which the growth inhibition in assay [1] was 0%; in assay [4] it was 85% (active). Also, the inhibition in assay [2] was 3%; in assay [3] it was -2%. Also, the outcome in assay [5], in assay [6], in assay [7] and in assay [8] was inactive.

On to `COc1ccc(NC(=O)c2ccc3cc4ccccc4cc3c2)cc1N1CCN(C)CC1`, for which the growth inhibition in assay [1] was 29%; in assay [4], 86% (active). The inhibition was 38% in assay [2] and 1% in assay [3]. The result in assay [5], in assay [6], in assay [7] and in assay [8] was inactive.

Turning to `Cc1cccc2[nH]c(-c3ccc(-c4ccc(CN5CCN(CC6CCCN(C)C6)CC5)cc4)s3)nc12` (stereo not drawn), the growth inhibition in assay [1] was 99% (active); in assay [4], 101% (active). Further, the inhibition in assay [2] is 63% (active); in assay [3], -3%. Besides, the result in assay [5], in assay [6], in assay [7] and in assay [8] was inactive.

Consider `NOCCCCOc1cc(Cl)c(Cl)cc1Cl`, for which the results for the growth inhibition in assay [1] and in assay [4] were 5% and 92% (active), respectively. For the same compound, the inhibition in assay [2] was 6%; in assay [3] it was -2%. The result in assay [5], in assay [6], in assay [7] and in assay [8] was inactive.

In the case of `COC(=O)Nc1nc2cc3c(cc2s1)OCCO3`, the values for the growth inhibition in assay [1] and in assay [4] were -1% and 99% (active), respectively. Besides, the inhibition is -12% in assay [2] and 1% in assay [3]. Also, the outcome in assay [5], in assay [6], in assay [7] and in assay [8] was inactive.

On to `Fc1ccc(Nc2ccnc3cc(-c4ccc(CN5CCOCC5)o4)ccc23)c(Cl)c1`, for which the growth inhibition was 100% (active) in assay [1] and 101% (active) in assay [4]. Also, the figures for the inhibition in assay [2] and in assay [3] were 42% and 5%, respectively. For the same compound, the outcome in assay [5], in assay [6], in assay [7] and in assay [8] was inactive.

On to `Cc1ccc2c(-c3ccc([N+](=O)[O-])o3)cc(C)nc2c1`, for which the growth inhibition is 47% in assay [1] and 95% (active) in assay [4]. For the same compound, the inhibition is 20% in assay [2] and 3% in assay [3]. Besides, the outcome in assay [5], in assay [6], in assay [7] and in assay [8] was inactive.

Consider `O=C(Nc1ccccc1Cl)N(Cc1cc(Cl)cc(Cl)c1)CC(O)COc1ccc(Cl)c(F)c1` (stereo not drawn), for which the growth inhibition in assay [1] was 17%; in assay [4], 93% (active). The inhibition in assay [2] was 0%; in assay [3] it was 4%. For the same compound, the outcome in assay [5], in assay [6], in assay [7] and in assay [8] was inactive.

With `COc1cc(NC(=O)c2ccc(-c3ccccc3)cc2)ccc1OCCCN1CCC(c2ccccc2)CC1`, the growth inhibition in assay [1] is 30%; in assay [4], 103% (active). In addition, the values for the inhibition in assay [2] and in assay [3] were 46% and 2%, respectively. In addition, the result in assay [5], in assay [6], in assay [7] and in assay [8] was inactive.

With `COc1ccc(NC(=O)Nc2cccc(-c3ccncc3)c2)cc1N1CCN(C)CC1`, the growth inhibition in assay [1] was 57% (active); in assay [4], 98% (active). In addition, the inhibition in assay [2] was 9%; in assay [3], 5%. Moreover, the result in assay [5], in assay [6], in assay [7] and in assay [8] was inactive.

With `CC(Oc1c(C2CCN(CCCCNC(=O)c3ccc(-c4ccc(Cl)cc4)cc3)CC2)ccc2c1CCCC2)C(N)=O` (stereo not drawn), the growth inhibition in assay [1] was 16%; in assay [4], 99% (active). Besides, the results for the inhibition in assay [2] and in assay [3] were 100% (active) and 3%, respectively. In addition, the result in assay [5], in assay [6], in assay [7] and in assay [8] was inactive.

As to `CCCCc1cc(NCc2ccncc2)nc(Nc2ccccc2)n1`, the figures for the growth inhibition in assay [1] and in assay [4] were 4% and 96% (active), respectively. Moreover, the inhibition is -5% in assay [2] and -3% in assay [3]. The result in assay [5], in assay [6], in assay [7] and in assay [8] was inactive.

Consider `O=C(Cn1cc(C(F)(F)F)cc(Cl)c1=O)N1CCN(S(=O)(=O)c2ccc(Cl)cc2)CC1`, for which the growth inhibition in assay [1] was 69% (active); in assay [4] it was 99% (active). Further, the inhibition is 14% in assay [2] and 0% in assay [3]. Also, the result in assay [5], in assay [6], in assay [7] and in assay [8] was inactive.

Consider `Cc1cc(C(=O)Nc2nc(-c3ccccn3)nc3ccsc23)no1`, for which the results for the growth inhibition in assay [1] and in assay [4] were 90% (active) and 98% (active), respectively. Further, the values for the inhibition in assay [2] and in assay [3] were 44% and 0%, respectively. The result in assay [5], in assay [6], in assay [7] and in assay [8] was inactive.

For `CCCCCC(C)N=C(Nc1ccc([N+](=O)[O-])cc1O)Nc1ccccc1Br` (stereo not drawn), the growth inhibition in assay [1] was 98% (active); in assay [4] it was 99% (active). The values for the inhibition in assay [2] and in assay [3] were -1% and 5%, respectively. Moreover, the outcome in assay [5], in assay [6], in assay [7] and in assay [8] was inactive.

`O=C(/C=C/c1ccc(Cl)c(Cl)c1)N1CCN(C(=O)Nc2cccc(C(F)(F)F)c2)CC1`: the growth inhibition in assay [1] is 100% (active); in assay [4], 99% (active). The inhibition in assay [2] is 53% (active); in assay [3], 4%. Moreover, the result in assay [5], in assay [6], in assay [7] and in assay [8] was inactive.

As to `CNC(=O)c1cnc(Nc2ccc(N3CCOCC3)cc2)nc1Nc1cccc(O)c1`, the growth inhibition in assay [1] is 78% (active); in assay [4], 90% (active). Further, the inhibition in assay [2] is 23%; in assay [3], -2%. In addition, the result in assay [5], in assay [6], in assay [7] and in assay [8] was inactive.

As to `O=C(Nc1ccc(Cn2ncc(N3CCCNCC3)c(Cl)c2=O)cc1)Nc1ccc(SC(F)(F)F)cc1`, the growth inhibition was 68% (active) in assay [1] and 93% (active) in assay [4]. In addition, the inhibition in assay [2] is 9%; in assay [3], 4%. The result in assay [5], in assay [6], in assay [7] and in assay [8] was inactive.

Consider `CC1(C)CCCN(c2ncc(-c3cccc(CNCc4ccccc4O)c3)cn2)C1`, for which the growth inhibition in assay [1] is 82% (active); in assay [4], 96% (active). The figures for the inhibition in assay [2] and in assay [3] were 35% and -4%, respectively. The result in assay [5], in assay [6], in assay [7] and in assay [8] was inactive.

Take `CC(O)C1CCCCN1C(=O)c1cccc(-c2ccc(-c3nc4ccc(F)cc4[nH]3)cc2)c1` (stereo not drawn): the figures for the growth inhibition in assay [1] and in assay [4] were 99% (active) and 101% (active), respectively. Moreover, the inhibition in assay [2] is 46%; in assay [3], -6%. Moreover, the outcome in assay [5], in assay [6], in assay [7] and in assay [8] was inactive.
